From PubChem BioAssay (Tox21) come the findings set out here.

The nature of test [1]: qHTS assay to identify small molecule antagonists of the estrogen related receptor (ERR) signaling pathway from Tox21 library - cell viability counter screen (AID 1224834). Further: nearly all actives have a fitted effect of over 30% in size. Further: potency means the concentration at half of the fitted maximal effect. The method, boiled down: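 Viability readout (CellTiter-Fluor fluorescence, 30 min at 37 C) multiplexed with the ERR assay; cells treated 17.5 h at 37 C with compounds delivered in DMSO.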
Background: qHTS replaces the single test concentration by a dilution series.

Test [2] concerns the target Luciferin 4-monooxygenase (Photinus pyralis) (UniProt P08659). In words: qHTS assay to identify small molecule inhibitors of firefly luciferase (AID 1224835). Further: nearly all actives have a fitted effect of over 25% in size. Further: potency means the concentration at half of the fitted maximal effect. The method, boiled down:
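Quantitative HTS format; KM concentrations of both substrates. Purified P. pyralis FLuc activity quantified from luminescence images.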

A short description of test [3]: qHTS assay to identify small molecule agonists of the constitutive androstane receptor (CAR) signaling pathway - cell viability counter screen (AID 1224836). Further: nearly all actives have a fitted effect of over 45% in size. Further: potency means the concentration at half of the fitted maximal effect. In a few lines:
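Multiplexed viability check: HepG2-CYP2B6-hCAR cells, 15-point compound dosing, 0.75 uM PK11195 final, 23 h at 37 C, CellTiter-Fluor fluorescence.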

The nature of test [4]: qHTS assay to identify small molecule antagonists of the constitutive androstane receptor (CAR) signaling pathway - cell viability counter screen (AID 1224837). Further: nearly all actives have a fitted effect of over 45% in size. Further: potency means the concentration at half of the fitted maximal effect. In a few lines: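 Fluorescence from CellTiter-Fluor served as the viability signal. Human hepatoma HepG2 cells stably bearing hCAR and CYP2B6-2.2kb received compound plus CITCO (50 nM final) for 23 hr.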
Test [5] deals with Nuclear receptor subfamily 1 group I member 3 (Homo sapiens) (UniProt Q14994). Briefly: qHTS assay to identify small molecule antagonists of the constitutive androstane receptor (CAR) signaling pathway (AID 1224838).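 Further: HepG2 cells stably expressing hCAR with CYP2B6 luciferase reporter stimulated by CITCO; nearly all actives have a fitted effect of over 40% in size.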 Further: potency means the concentration at half of the fitted maximal effect. The method, boiled down:
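Quantitative HTS in double-stable HepG2-CYP2B6-hCAR cells. After 4 h plating, cells get compound (15 concentrations) and CITCO at 50 nM final, incubate 24 h at 37 C, then ONE-Glo luminescence is read.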

Test [6] shares this target. Briefly: qHTS assay to identify small molecule agonists of the constitutive androstane receptor (CAR) signaling pathway (AID 1224839). Further: nearly all actives have a fitted effect of over 15% in size. Further: potency means the concentration at half of the fitted maximal effect.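 On activation: HepG2 cells stably carrying human CAR and a CYP2B6 luciferase reporter.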 In a few lines:
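Using human hepatoma HepG2 cells engineered with hCAR and a CYP2B6-2.2kb reporter, 15-concentration compound series were incubated 24 h alongside PK11195 at 0.75 uM final, with luminescence quantified afterwards.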

Test [7] is described as follows: qHTS assay to identify small molecule antagonists of the estrogen related receptor signaling pathway with the pleiotropic PPARgamma coactivator (PGC) from Tox21 10K library - cell viability counter screen (AID 1224840; active means well fitted cell-killing curve with a large enough effect in the repeat runs, not every such curve was filed as active; further: nearly all actives have a fitted effect of over 40% in size; further: potency means the concentration at half of the fitted maximal effect). In a few lines:
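Compounds in DMSO, alongside positive and negative controls, were pinned onto PGC/ERR cells (2,000 per well). Exposure lasted 17.5 hours at 37 C, followed by a 30-minute CellTiter-Fluor incubation and fluorescence reading.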

Test [8] in a line: qHTS assay to identify small molecule antagonists of the estrogen related receptor signaling pathway with the pleiotropic PPARgamma coactivator (PGC) from Tox21 10K library (AID 1224841; call rule not given here; further: actives are mostly falling curves and most rising ones were filed inactive; nearly all actives have a fitted effect of over 50% in size; further: potency means the concentration at half of the fitted maximal effect). The method, boiled down: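 Compound exposure ran 18 hours at 37 C in PGC/ERR cells (2,000/well) that had first rested 6 hours in a 37 C/5% CO2 incubator. Luciferase activity was then detected with One-Glo after a 30-minute room-temperature step.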

Test [9] in a line: qHTS assay to identify small molecule agonists of the estrogen related receptor signaling pathway with the pleiotropic PPARgamma coactivator (PGC) from Tox21 10K library (AID 1224842). Further: nearly all actives have a fitted effect of over 15% in size. In a few lines: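 PGC/ERR reporter cells (NTP line) were seeded 2,000 per well, rested 6 h at 37 C/5% CO2, then pin-dosed with compounds in DMSO for 18 h at 37 C; luciferase read by One-Glo luminescence after 30 min at room temperature.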

For test [10], the target named is Thyrotropin receptor (Homo sapiens) (UniProt P16473). Briefly: qHTS assay to identify small molecule agonists of the thyroid stimulating hormone receptor (TSHR) signaling pathway (AID 1224843; calls by dose curve; further: nearly all actives have a fitted effect of over 45% in size; further: potency means the concentration at half of the fitted maximal effect). In a few lines: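 TSHR-expressing HEK293 cells (800 per well) were exposed to compounds for 30 min at room temperature. cAMP was then detected by HTRF competition with cAMP-d2 and anti-cAMP cryptate, read after 1 h at room temperature. Fifteen concentrations, triplicate.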
Chain of Thyrotropin receptor (Homo sapiens) (P16473 whole entry, looked up): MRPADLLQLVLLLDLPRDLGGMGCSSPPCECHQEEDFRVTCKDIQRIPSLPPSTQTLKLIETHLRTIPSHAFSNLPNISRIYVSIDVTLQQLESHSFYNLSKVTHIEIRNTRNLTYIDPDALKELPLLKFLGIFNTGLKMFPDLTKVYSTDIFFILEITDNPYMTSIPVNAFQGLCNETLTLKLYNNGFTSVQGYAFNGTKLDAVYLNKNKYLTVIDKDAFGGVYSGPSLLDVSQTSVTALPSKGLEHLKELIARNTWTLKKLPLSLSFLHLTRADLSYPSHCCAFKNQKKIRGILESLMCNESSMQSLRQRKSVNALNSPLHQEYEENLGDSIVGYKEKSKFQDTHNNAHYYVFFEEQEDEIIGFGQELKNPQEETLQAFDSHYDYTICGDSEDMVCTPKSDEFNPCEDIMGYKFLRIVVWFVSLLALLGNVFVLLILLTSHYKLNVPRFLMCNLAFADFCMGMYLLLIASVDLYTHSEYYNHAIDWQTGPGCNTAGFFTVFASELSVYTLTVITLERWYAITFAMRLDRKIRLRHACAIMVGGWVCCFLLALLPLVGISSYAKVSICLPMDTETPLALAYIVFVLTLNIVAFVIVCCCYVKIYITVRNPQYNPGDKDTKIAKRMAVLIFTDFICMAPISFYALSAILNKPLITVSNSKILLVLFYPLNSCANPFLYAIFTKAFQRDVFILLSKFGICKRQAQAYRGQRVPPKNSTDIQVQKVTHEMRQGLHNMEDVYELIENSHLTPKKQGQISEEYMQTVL

Test [11] in a line: qHTS assay to identify small molecule agonists of the hypoxia (HIF-1) signaling pathway - cell viability counter screen (AID 1224844; calls by dose curve; further: nearly all actives have a fitted effect of over 50% in size; further: potency means the concentration at half of the fitted maximal effect). The method, boiled down:
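Luminescent ATP content (CellTiter-Glo, 30 min, room temperature) served as the viability measure in HRE-bla ME-180 cells exposed to compounds for 17 hrs in low-serum medium (0.5% dialyzed FBS).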

Test [12] is described as follows: qHTS assay to identify small molecule agonists of H2AX (AID 1224845; active means well fitted activation curve with a large enough effect in the signal ratio in the repeat runs, not every such curve was filed as active; the % refers to the signal ratio). The method, boiled down: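 Wild-type CHO-K1 cells plated overnight, then exposed 3 hr at 37C to compounds at 15 concentrations (0.76% DMSO). Lysed, then HTRF anti-pH2AX(S139)-cryptate/anti-H2AX-d2 detection after 24 hr at room temperature; emissions 665 and 620 nm.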
Test [13] is described as follows: qHTS assay to identify small molecule agonists of the hypoxia (HIF-1) signaling pathway (AID 1224846; active means well fitted activation curve with a large enough effect in the signal ratio in the repeat runs, not every such curve was filed as active; the % refers to the signal ratio). In a few lines:
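Measured by blue/green FRET after loading CCF4-AM: beta-lactamase expressed from a hypoxia response element in ME-180 cells. Test agents were delivered in DMSO and left 17 hrs; cells had been plated 5 hrs earlier in low-serum (0.5% dialyzed FBS) medium.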

Test [14] in a line: qHTS assay to identify small molecule agonists of H2AX - cell viability counter screen (AID 1224847; calls by dose curve; further: top concentration of the series differs between compounds; nearly all actives have a fitted effect of over 30% in size). The method, boiled down:
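After overnight plating of 1000 CHO-K1 cells per well, a 15-concentration compound series was applied for 3 hr at 37C. Luminescence from CellTiter-Glo, read following 30 min at room temperature, reflected cell viability.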

Test [15] is described as follows: qHTS assay to identify small molecule antagonists of the estrogen related receptor (ERR) signaling pathway from Tox21 library (AID 1224848). Further: nearly all actives have a fitted effect of over 50% in size. Further: potency means the concentration at half of the fitted maximal effect. The method, boiled down:
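Cells: ERR line, 2,000/well; 6 h preincubation 37 C/5% CO2. Cpd in DMSO via pin tool; 18 h, 37 C. ONE-Glo, 30 min RT, luminescence.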

Test [16] can be described thus: qHTS assay to identify small molecule agonists of the estrogen related receptor (ERR) signaling pathway from Tox21 library (AID 1224849; calls by dose curve; further: nearly all actives have a fitted effect of over 15% in size). As to conditions: ERR reporter cell line, ONE-Glo luciferase, 18 h; at 92.4 µM (top of the series) unless noted. The method, boiled down: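 We plated ERR reporter cells, waited 6 h, added compounds in DMSO by pin tool and incubated them 18 h at 37 C. ONE-Glo was then added and luminescence read after 30 min.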

Test [17] can be described thus: qHTS RealTime-Glo MT Cell Viability Assay in HepG2 cells - 24 hour (AID 1224867). Further: nearly all actives have a fitted effect of over 50% in size. Further: potency means the concentration at half of the fitted maximal effect. In a few lines: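 Cell number in HepG2 cultures estimated from NanoLuc luminescence generated by metabolic reduction of a prosubstrate by living cells. The homogeneous, nonlytic format allowed repeated reads at 0, 8, 16, 24, 32 and 40 h of compound exposure.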
Test [18] can be described thus: qHTS RealTime-Glo MT Cell Viability Assay in HEK293 cells - 32 hour (AID 1224868). Further: nearly all actives have a fitted effect of over 50% in size. Further: potency means the concentration at half of the fitted maximal effect. In a few lines:
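Homogeneous bioluminescent viability format in HEK293 cells (600 cells/well). Following 5 h at 37 C/5% CO2, 23 nL compound was pintooled; the signal was measured repeatedly during 40 h incubation.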

A short description of test [19]: A CellTox Green Cytotoxicity Assay to monitor cytotoxicity in HEK293 cells - 0 hour (AID 1224869). Further: nearly all actives have a fitted effect of over 50% in size. The method, boiled down:
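Each value comes from one timepoint of a single continuous run in which HEK293 cells with CellTox Green were exposed to compound for up to 40 h at 37 C, dye fluorescence rising with cell death.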

A short description of test [20]: qHTS RealTime-Glo MT Cell Viability Assay in HepG2 cells - 40 hour (AID 1224870). Further: nearly all actives have a fitted effect of over 50% in size. Further: potency means the concentration at half of the fitted maximal effect. The method, boiled down: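 HepG2 cells mixed with RealTime-Glo MT reagents (NanoLuc plus cell-permeant prosubstrate) were seeded at 600 cells/well, incubated 5 h at 37 C/5% CO2, then pinned with compounds in DMSO; nonlytic luminescence tracked viability during 40 h treatment.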

Values joined by “and” are separate entries in the source; they are usually repeats but may differ in a detail not shown here. Equal values may be shown once. Values without a mark were called inactive. Results filed as inconclusive are left out. Active and inactive are the calls of the source. Unless noted, the call rests on the fitted dose curve; in most records, active means well fitted curve in the direction sought with a large enough effect in the repeat runs; inconclusive means weak or mixed curves; inactive means no such curve, though single readings can be large; an effect the other way counts as inactive or inconclusive.
On the % scale 0 is the no-effect control and ±100 the full control effect.

Chain of Luciferin 4-monooxygenase (Photinus pyralis) (P08659 whole entry, looked up): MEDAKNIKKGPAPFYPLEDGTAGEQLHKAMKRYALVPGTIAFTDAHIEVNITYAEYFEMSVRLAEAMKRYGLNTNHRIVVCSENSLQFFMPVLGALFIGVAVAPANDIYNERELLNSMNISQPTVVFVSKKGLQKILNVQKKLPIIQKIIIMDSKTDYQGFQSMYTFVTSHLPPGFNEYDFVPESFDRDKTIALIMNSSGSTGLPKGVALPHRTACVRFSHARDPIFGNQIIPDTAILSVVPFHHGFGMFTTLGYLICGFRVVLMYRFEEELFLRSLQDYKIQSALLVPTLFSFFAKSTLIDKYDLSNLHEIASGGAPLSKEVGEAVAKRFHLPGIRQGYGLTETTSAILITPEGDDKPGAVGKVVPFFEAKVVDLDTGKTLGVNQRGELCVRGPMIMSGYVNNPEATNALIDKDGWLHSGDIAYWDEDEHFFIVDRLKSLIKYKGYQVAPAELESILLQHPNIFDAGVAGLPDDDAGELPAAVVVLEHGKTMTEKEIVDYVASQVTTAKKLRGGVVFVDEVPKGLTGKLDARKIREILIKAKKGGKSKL
Chain of Nuclear receptor subfamily 1 group I member 3 (Homo sapiens) (Q14994 whole entry, looked up): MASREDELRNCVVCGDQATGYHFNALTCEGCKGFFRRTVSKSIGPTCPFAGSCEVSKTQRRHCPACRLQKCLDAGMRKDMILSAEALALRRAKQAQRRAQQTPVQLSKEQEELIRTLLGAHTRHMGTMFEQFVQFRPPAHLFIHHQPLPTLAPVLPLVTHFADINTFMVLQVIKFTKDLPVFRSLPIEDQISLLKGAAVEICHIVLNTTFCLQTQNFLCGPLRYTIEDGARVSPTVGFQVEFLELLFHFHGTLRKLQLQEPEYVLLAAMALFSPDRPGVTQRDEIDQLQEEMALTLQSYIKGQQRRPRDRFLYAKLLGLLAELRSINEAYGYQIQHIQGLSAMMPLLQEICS

With `CC(C)=CC(=O)C=C(C)C`, the Potency entry in test [1], in test [2], in [3], in test [4], in test [5] and in test [6] was “inactive” throughout. In addition, the Potency entry in test [7], in test [8], in [9], in [10], in test [11] and in test [12] was “inactive” each time. Moreover, the Potency result in test [14], in test [15], in test [17], in test [18], in test [19] and in test [20] was “inactive” each time. Also, in test [13], the compound was called inactive. In [16], the activity change, positive = activation was 0.257%.

In the case of `C[C@@H]1CC(=O)NN=C1c1ccc(NN=C(C#N)C#N)cc1`, the Potency in [1] was 18.8 µM (active) and 13.3 µM (active); in test [2] it was 5.49 µM (active) and 9.77 µM (active); in [3], 11900 nM (active); in [4], 11900 nM (active); in test [5], 21100 nM (active); in [7] it was 26.6 µM (active) and 23.7 µM (active). Besides, the results for the Potency in [8], in test [10] and in test [15] were 4730 nM (active), 841 nM (active) and 13300 nM (active), respectively. Besides, the Potency result in [6], in [9], in [11] and in test [19] was “inactive” in each case. Moreover, the activity change, positive = activation in test [16] was -30.7% [at 42.5 µM] and -38.2% [at 42.5 µM].

As to `Cc1cccc(N(C)C(=S)Oc2ccc3c(c2)CCC3)c1`, the Potency result in test [1], in [2], in test [3], in test [4], in test [5] and in test [7] was “inactive” throughout. In addition, the Potency result in [8], in [9], in [11], in test [12], in test [17] and in test [18] was “inactive” throughout. Also, the Potency entry in test [19] and in test [20] was “inactive” each time. Further, the Potency in test [6] is 23700 nM (active). Moreover, the outcome in test [13] was inactive. Also, in test [16], the activity change, positive = activation was -21.2% [at 42.5 µM].

Turning to `CCCCC(CC)CN` (configuration not stated), the Potency result in [1], in test [2], in test [3], in [4], in test [5] and in test [6] was “inactive” throughout. Besides, the Potency entry in [7], in test [8], in test [9], in [10], in test [11] and in test [14] was “inactive” each time. For the same compound, the Potency result in test [15], in test [17], in [18] and in [19] was “inactive” throughout. In addition, the result in test [13] was inactive. Further, the activity change, positive = activation in test [16] is 2.45%.

Take `CC(C)C[C@H](NC(=O)[C@H](CCc1ccccc1)NC(=O)CN1CCOCC1)C(=O)N[C@@H](Cc1ccccc1)C(=O)N[C@@H](CC(C)C)C(=O)[C@@]1(C)CO1`: the Potency in test [1] was 133 nM (active); in test [3] it was 376 nM (active); in [4] it was 422 nM (active); in test [5], 119 nM (active); in test [7], 3.35 µM (active); in [8], 84.1 nM (active). Further, the Potency is 213 nM (active) in [11]; 59.6 nM (active) in test [15]; 67.4 nM (active) in [17]; 37.9 nM (active) in [18]; 23.9 nM (active) in test [20]. In addition, the Potency entry in test [2], in [6], in [9], in test [12], in test [14] and in test [19] was “inactive” throughout. In addition, the compound was classed as inactive in [13]. Further, the activity change, positive = activation in test [16] is -67.1% [at 42.5 µM].

With `CC(O)c1ccccc1` (configuration not stated), the Potency result in test [1], in test [2], in test [3], in [4], in test [5] and in [6] was “inactive” throughout. Also, the Potency result in test [7], in test [8], in test [9], in test [10], in test [11] and in test [12] was “inactive” in each case. Also, the Potency result in [14], in test [15], in test [17], in test [18], in test [19] and in test [20] was “inactive” throughout. The outcome in [13] was inactive. Besides, the activity change, positive = activation in test [16] is 5.42%.

Consider `CC(C)=CCC/C(C)=C/CC/C(C)=C/CCC(=O)OC/C=C(\C)CCC=C(C)C`, for which the Potency result in [1], in test [2], in test [3], in test [4], in test [5] and in test [6] was “inactive” each time. Also, the Potency result in test [7], in test [8], in [9], in test [10], in test [11] and in test [12] was “inactive” throughout. Also, the Potency result in [15], in test [17], in test [18], in test [19] and in test [20] was “inactive” throughout. For the same compound, the outcome in [13] was inactive. Also, the activity change, positive = activation in test [16] was -0.27% [at 42.5 µM].
